The record followed here is PMC5700166.

Changes are numbered by the printed parent chain.

Common to all, as to test: protein-binding microarray (PBM); PBM: ~300 nM protein, 6 mM HEPES pH 7.8, 80 mM KCl, 0.5 mM EDTA, 0.5 mM EGTA, 6% glycerol, 35 ng/ul poly-dIdC, 1% milk, 1 h, room temperature; Ap Aiptasia and Nv Nematostella (sea anemones) / Co Capsaspora / Aq Amphimedon (sponge) / Dm Drosophila / Hu human; RHD is the Rel homology domain; high values mean tight binding
Common to all, as to settings: dsDNA, one strand shown

In one assay the target is T1, GST-Ap-NF-kB RHD (Exaiptasia pallida (Aiptasia), UniProt A0A913YAJ5 2-422).
T1 sequence: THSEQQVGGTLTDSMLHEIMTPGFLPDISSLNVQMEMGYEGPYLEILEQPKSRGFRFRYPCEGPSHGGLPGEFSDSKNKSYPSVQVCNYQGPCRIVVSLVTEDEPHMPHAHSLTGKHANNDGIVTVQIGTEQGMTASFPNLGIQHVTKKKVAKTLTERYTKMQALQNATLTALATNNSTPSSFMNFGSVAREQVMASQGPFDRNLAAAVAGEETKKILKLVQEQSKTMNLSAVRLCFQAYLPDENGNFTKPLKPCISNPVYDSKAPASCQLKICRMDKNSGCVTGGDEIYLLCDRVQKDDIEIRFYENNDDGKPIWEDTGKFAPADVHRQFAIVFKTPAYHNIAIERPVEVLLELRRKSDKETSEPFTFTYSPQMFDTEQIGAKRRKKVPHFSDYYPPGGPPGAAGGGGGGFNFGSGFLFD

The target in assay [1] is T2, GST-Nv-NF-kB (Cys allele) (Nematostella vectensis, UniProt E5G601 2-411).
T2 sequence: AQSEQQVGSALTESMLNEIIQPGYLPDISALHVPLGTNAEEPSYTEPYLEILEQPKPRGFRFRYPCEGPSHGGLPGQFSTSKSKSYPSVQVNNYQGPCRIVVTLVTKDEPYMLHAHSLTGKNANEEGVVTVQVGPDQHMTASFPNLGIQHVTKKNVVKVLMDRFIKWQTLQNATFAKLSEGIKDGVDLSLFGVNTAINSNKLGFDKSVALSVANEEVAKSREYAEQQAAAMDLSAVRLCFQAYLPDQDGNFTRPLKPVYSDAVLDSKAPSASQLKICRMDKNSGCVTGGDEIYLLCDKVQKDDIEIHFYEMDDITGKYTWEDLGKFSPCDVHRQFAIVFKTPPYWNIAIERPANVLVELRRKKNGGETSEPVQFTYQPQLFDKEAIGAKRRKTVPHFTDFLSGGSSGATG

Assay [2] addresses T3, GST-Nv-NF-kB (Ser allele) (Nematostella vectensis, UniProt A7UNT2 2-411).
T3 sequence: T2 sequence with Q21R, C66S, S207N, E215Q, V217A, E225K, A268E, D399E

The target of a further assay is T4, GST-Co-NF-kB (Capsaspora owczarzaki, UniProt F1ARL5 200-546).
T4 sequence: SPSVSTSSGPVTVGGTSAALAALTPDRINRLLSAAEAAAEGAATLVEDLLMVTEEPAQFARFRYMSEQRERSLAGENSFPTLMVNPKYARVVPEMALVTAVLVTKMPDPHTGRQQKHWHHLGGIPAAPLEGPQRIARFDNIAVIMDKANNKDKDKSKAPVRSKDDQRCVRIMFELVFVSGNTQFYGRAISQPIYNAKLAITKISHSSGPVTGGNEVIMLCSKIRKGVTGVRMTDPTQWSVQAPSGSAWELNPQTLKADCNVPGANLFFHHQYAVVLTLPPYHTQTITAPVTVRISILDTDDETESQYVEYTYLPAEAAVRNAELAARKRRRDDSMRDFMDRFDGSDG

Another assay addresses T5, GST-Dm-Relish (Drosophila melanogaster, UniProt Q94527 99-473).
T5 sequence: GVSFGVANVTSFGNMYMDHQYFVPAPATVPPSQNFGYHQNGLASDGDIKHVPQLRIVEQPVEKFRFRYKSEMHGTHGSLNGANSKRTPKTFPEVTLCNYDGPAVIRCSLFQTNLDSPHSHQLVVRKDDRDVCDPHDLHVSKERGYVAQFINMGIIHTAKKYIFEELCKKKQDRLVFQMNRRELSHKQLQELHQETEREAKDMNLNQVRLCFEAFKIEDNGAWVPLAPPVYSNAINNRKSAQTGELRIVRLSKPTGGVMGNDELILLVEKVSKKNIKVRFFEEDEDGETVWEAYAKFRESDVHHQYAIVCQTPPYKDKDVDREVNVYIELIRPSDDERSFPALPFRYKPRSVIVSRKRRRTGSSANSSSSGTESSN

Another assay addresses T6, GST-Aq-NF-kB (Amphimedon queenslandica, UniProt A9Y5G7 2-389).
T6 sequence: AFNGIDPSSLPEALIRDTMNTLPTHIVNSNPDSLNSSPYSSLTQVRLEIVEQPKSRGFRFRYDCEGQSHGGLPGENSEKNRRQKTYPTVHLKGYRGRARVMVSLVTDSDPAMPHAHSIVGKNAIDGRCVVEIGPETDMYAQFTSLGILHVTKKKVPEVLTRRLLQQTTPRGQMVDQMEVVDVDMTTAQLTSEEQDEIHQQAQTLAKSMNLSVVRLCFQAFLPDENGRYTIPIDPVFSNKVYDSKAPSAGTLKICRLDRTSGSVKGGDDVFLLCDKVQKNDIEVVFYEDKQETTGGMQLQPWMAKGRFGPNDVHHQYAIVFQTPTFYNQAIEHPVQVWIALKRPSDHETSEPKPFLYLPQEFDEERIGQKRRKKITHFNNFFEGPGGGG

For the next assay, the target named is GST-Hu-p50 (Homo sapiens, UniProt P19838 7-356).
Chain of GST-Hu-p50 (P19838 7-356): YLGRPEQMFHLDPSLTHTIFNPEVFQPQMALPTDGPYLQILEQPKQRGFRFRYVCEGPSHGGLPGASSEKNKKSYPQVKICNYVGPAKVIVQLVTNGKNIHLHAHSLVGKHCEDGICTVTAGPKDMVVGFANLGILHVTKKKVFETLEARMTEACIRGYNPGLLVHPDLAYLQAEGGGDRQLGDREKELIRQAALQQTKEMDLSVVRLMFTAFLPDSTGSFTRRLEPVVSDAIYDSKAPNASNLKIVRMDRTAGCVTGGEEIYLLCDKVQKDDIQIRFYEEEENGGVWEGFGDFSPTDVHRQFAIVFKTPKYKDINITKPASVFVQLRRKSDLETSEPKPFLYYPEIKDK

As for “CCGATTAACATCAAGATATTCCCTGATGTTAATCGGGTCTTGATTCGCTTGACGCTGCTG”, the binding signal is 4.46 z-score with GST-Ap-NF-kB RHD; 4.57 z-score in assay [1]; 5.05 z-score in assay [2]; 3.05 z-score with GST-Co-NF-kB; 2.34 z-score in the assay with GST-Dm-Relish; 4.02 z-score with GST-Aq-NF-kB. In addition, the binding signal with GST-Hu-p50 is 2.44 z-score.
As to “CCGATTAACATCAAGGGGTTTCCTGATGTTAATCGGGTCTTGATTCGCTTGACGCTGCTG”, the binding signal was 6.93 z-score with GST-Ap-NF-kB RHD; 5.76 z-score in assay [1]; 4.08 z-score in assay [2]; 7.98 z-score with GST-Dm-Relish; 6.62 z-score with GST-Aq-NF-kB; 5.36 z-score in the assay with GST-Hu-p50.
As for “CCGATTAACATCAGGAAGCCCCATGATGTTAATCGGGTCTTGATTCGCTTGACGCTGCTG”, the binding signal in the assay with GST-Ap-NF-kB RHD stood at 4.01 z-score; in assay [1], 4.13 z-score; in assay [2], 2.15 z-score; with GST-Dm-Relish it was 5.38 z-score; with GST-Aq-NF-kB, 4.02 z-score; in the assay with GST-Hu-p50 it was 3.77 z-score.
In the case of “CCGATTAACATCAAGGGAATTTCTGATGTTAATCGGGTCTTGATTCGCTTGACGCTGCTG”, the binding signal came out at 6.34 z-score in the assay with GST-Ap-NF-kB RHD; 8.61 z-score in assay [1]; 8.46 z-score in assay [2]; 4.25 z-score with GST-Co-NF-kB; 5.45 z-score in the assay with GST-Dm-Relish; 7.24 z-score with GST-Aq-NF-kB. The same sequence registered a binding signal with GST-Hu-p50 of 5.75 z-score.
In the case of “CCGATTAACATCAGGATAGTCCCTGATGTTAATCGGGTCTTGATTCGCTTGACGCTGCTG”, the binding signal with GST-Ap-NF-kB RHD is 5.8 z-score; in assay [1], 5.23 z-score; in assay [2], 4.11 z-score; with GST-Dm-Relish, 2.84 z-score; with GST-Aq-NF-kB, 6.61 z-score; with GST-Hu-p50, 4.05 z-score.
Turning to “CCGATTAACATCAGCATCCCCCCTGATGTTAATCGGGTCTTGATTCGCTTGACGCTGCTG”, the binding signal with GST-Ap-NF-kB RHD was 5.21 z-score; in assay [1] it was 4.99 z-score; in assay [2] it was 4.67 z-score; with GST-Co-NF-kB, 4.85 z-score; in the assay with GST-Dm-Relish it was 4.52 z-score; with GST-Aq-NF-kB, 4.67 z-score. In addition, the binding signal in the assay with GST-Hu-p50 was 5.05 z-score.
On to “CCGATTAACATCAGGGGAGACCCTGATGTTAATCGGGTCTTGATTCGCTTGACGCTGCTG”, for which the binding signal was determined as 6.47 z-score with GST-Ap-NF-kB RHD; 4.51 z-score in assay [1]; 4.3 z-score in assay [2]; 3.35 z-score with GST-Co-NF-kB; 6.91 z-score with GST-Dm-Relish; 6.37 z-score with GST-Aq-NF-kB. Also, the binding signal in the assay with GST-Hu-p50 was 3.38 z-score.
Turning to “CCGATTAACATCAGGCAAGCCCCTGATGTTAATCGGGTCTTGATTCGCTTGACGCTGCTG”, the binding signal with GST-Ap-NF-kB RHD turned out to be 2.62 z-score; in assay [1], 2.83 z-score; in assay [2], 1.38 z-score; in the assay with GST-Dm-Relish, 2.46 z-score; with GST-Aq-NF-kB it was 5.11 z-score; with GST-Hu-p50, 3.36 z-score.
Take “CCGATTAACATCAGGGAGGCCCCTGATGTTAATCGGGTCTTGATTCGCTTGACGCTGCTG”: the binding signal with GST-Ap-NF-kB RHD was found to be 5.52 z-score; in assay [1], 3.79 z-score; in assay [2] it was 1.37 z-score; in the assay with GST-Dm-Relish it was 6.28 z-score; with GST-Aq-NF-kB, 7.2 z-score; in the assay with GST-Hu-p50 it was 3.63 z-score.
Take “CCGATTAACATCAGGGTTTCACCTGATGTTAATCGGGTCTTGATTCGCTTGACGCTGCTG”: the binding signal with GST-Ap-NF-kB RHD was 1.51 z-score; in assay [1], 1.95 z-score; in assay [2] it was 1.23 z-score; in the assay with GST-Dm-Relish, 5.71 z-score; with GST-Aq-NF-kB it was 3.71 z-score; with GST-Hu-p50, 2.5 z-score.
Take “CCGATTAACATCAGGGGAACTACTGATGTTAATCGGGTCTTGATTCGCTTGACGCTGCTG”: the binding signal came to 6.92 z-score in the assay with GST-Ap-NF-kB RHD; 6.99 z-score in assay [1]; 7.41 z-score in assay [2]; 5.65 z-score with GST-Co-NF-kB; 9.35 z-score in the assay with GST-Dm-Relish; 6.91 z-score in the assay with GST-Aq-NF-kB. In the assay with GST-Hu-p50, the binding signal turned out to be 5.5 z-score.
Turning to “CCGATTAACATCACATCTCCCCCTGATGTTAATCGGGTCTTGATTCGCTTGACGCTGCTG”, the binding signal in the assay with GST-Ap-NF-kB RHD came out at 6.34 z-score; in assay [1], 4.75 z-score; in assay [2], 5.94 z-score; with GST-Co-NF-kB it was 7.54 z-score; in the assay with GST-Dm-Relish, 2.35 z-score; with GST-Aq-NF-kB it was 4.36 z-score. Moreover, the binding signal in the assay with GST-Hu-p50 was 5.73 z-score.
